# Paper PMC11006913
# Where a chain is given by its changes, count along the chain named.
# Experiments:
# Assay in all cases: PBM; 200 nM protein, PBS
# Conditions in all cases: dsDNA, one strand shown
# MSX2 [1] = molecular target: MSX2 (Homo sapiens, UniProt P35548 130-214, R199I)
# MSX2 [2] = molecular target: MSX2 (Homo sapiens, UniProt P35548 130-214)
# VAX1 [3] = molecular target: VAX1 (Homo sapiens, UniProt Q5SQQ9 86-172)
# MSX2 [4] = molecular target: MSX2 (Homo sapiens, UniProt P35548 130-214, F161Y)
# Sequence of MSX2 (Homo sapiens, UniProt P35548 130-214, F161Y) (P35548 130-214 F161Y): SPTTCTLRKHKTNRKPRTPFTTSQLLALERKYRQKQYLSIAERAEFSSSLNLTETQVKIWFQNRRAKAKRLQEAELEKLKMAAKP
# VAX1 [5] = molecular target: VAX1 (Homo sapiens, UniProt Q5SQQ9 86-172, T142I)
# Sequence of VAX1 (Homo sapiens, UniProt Q5SQQ9 86-172, T142I) (Q5SQQ9 86-172 T142I): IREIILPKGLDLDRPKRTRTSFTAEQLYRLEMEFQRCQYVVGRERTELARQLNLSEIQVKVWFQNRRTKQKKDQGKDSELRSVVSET
# VAX1 [6] = molecular target: VAX1 (Homo sapiens, UniProt Q5SQQ9 86-172, K157R)
# Sequence of VAX1 (Homo sapiens, UniProt Q5SQQ9 86-172, K157R) (Q5SQQ9 86-172 K157R): as the sequence (Q5SQQ9 86-172 T142I) above, with I57T, K72R counted along it
# ALX1 [7] = molecular target: ALX1 (Homo sapiens, UniProt Q15699 118-204, L144V)
# Sequence of ALX1 (Homo sapiens, UniProt Q15699 118-204, L144V) (Q15699 118-204 L144V): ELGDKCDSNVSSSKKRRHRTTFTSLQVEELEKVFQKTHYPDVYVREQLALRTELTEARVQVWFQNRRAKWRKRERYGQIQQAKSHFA
# ALX1 [8] = molecular target: ALX1 (Homo sapiens, UniProt Q15699 118-204, L144R)
# Sequence of ALX1 (Homo sapiens, UniProt Q15699 118-204, L144R) (Q15699 118-204 L144R): as the sequence (Q15699 118-204 L144V) above, with V27R counted along it
# ALX1 [9] = molecular target: ALX1 (Homo sapiens, UniProt Q15699 118-204)
# Sequence of ALX1 (Homo sapiens, UniProt Q15699 118-204) (Q15699 118-204): as the sequence (Q15699 118-204 L144V) above, with V27L counted along it
# NKX2-6 [10] = molecular target: T1, NKX2-6 (Homo sapiens, UniProt A6NCS4 118-204)
# T1 sequence: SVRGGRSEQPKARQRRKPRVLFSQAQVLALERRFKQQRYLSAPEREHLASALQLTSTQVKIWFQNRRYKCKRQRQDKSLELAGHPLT
# NKX2-6 [11] = molecular target: T2, NKX2-6 (Homo sapiens, UniProt A6NCS4 118-204, F151L)
# T2 sequence: T1 sequence with F34L
# PROP1 [12] = molecular target: PROP1 (Homo sapiens, UniProt O75360 56-141)
# Sequence of PROP1 (Homo sapiens, UniProt O75360 56-141) (O75360 56-141): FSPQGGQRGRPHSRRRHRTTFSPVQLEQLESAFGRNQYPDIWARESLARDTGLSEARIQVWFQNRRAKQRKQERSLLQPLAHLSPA
# PROP1 [13] = molecular target: PROP1 (Homo sapiens, UniProt O75360 56-141, R99H)
# Sequence of PROP1 (Homo sapiens, UniProt O75360 56-141, R99H) (O75360 56-141 R99H): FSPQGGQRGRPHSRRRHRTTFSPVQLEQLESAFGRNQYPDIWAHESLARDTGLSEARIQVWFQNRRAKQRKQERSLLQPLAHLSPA
# PROP1 [14] = molecular target: PROP1 (Homo sapiens, UniProt O75360 56-141, F88S)
# Sequence of PROP1 (Homo sapiens, UniProt O75360 56-141, F88S) (O75360 56-141 F88S): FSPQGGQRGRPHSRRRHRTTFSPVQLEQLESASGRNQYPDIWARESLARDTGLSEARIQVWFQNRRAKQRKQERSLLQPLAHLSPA
# Sequence of VAX1 (Homo sapiens, UniProt Q5SQQ9 86-172) (Q5SQQ9 86-172): as the sequence (Q5SQQ9 86-172 T142I) above, with I57T counted along it
# Sequence of MSX2 (Homo sapiens, UniProt P35548 130-214, R199I) (P35548 130-214 R199I): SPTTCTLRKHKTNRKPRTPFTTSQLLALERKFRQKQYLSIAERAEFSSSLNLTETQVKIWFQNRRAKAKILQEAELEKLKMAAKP
# Sequence of MSX2 (Homo sapiens, UniProt P35548 130-214) (P35548 130-214): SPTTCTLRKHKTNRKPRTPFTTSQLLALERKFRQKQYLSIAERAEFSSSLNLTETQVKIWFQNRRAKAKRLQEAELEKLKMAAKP
sequence,measurement,setting,value
CGCGCGCG,binding signal,MSX2 [1],"9.61 upbm affinity estimate (log intensity, higher = more binding, comparable within an allelic series)"
same,binding signal,MSX2 [2],"9.53 upbm affinity estimate (log intensity, higher = more binding, comparable within an allelic series)"
same,binding signal,VAX1 [3],"7.34 upbm affinity estimate (log intensity, higher = more binding, comparable within an allelic series)"
same,binding signal,MSX2 [4],"9.52 upbm affinity estimate (log intensity, higher = more binding, comparable within an allelic series)"
same,binding signal,VAX1 [5],"7.38 upbm affinity estimate (log intensity, higher = more binding, comparable within an allelic series)"
same,binding signal,VAX1 [6],"7.37 upbm affinity estimate (log intensity, higher = more binding, comparable within an allelic series)"
CAGCCTCC,binding signal,ALX1 [7],"6.61 upbm affinity estimate (log intensity, higher = more binding, comparable within an allelic series)"
same,binding signal,ALX1 [8],"6.48 upbm affinity estimate (log intensity, higher = more binding, comparable within an allelic series)"
same,binding signal,ALX1 [9],"6.39 upbm affinity estimate (log intensity, higher = more binding, comparable within an allelic series)"
GCCGGCCC,binding signal,NKX2-6 [10],"9.25 upbm affinity estimate (log intensity, higher = more binding, comparable within an allelic series)"
same,binding signal,NKX2-6 [11],"9.24 upbm affinity estimate (log intensity, higher = more binding, comparable within an allelic series)"
CCCCCTTC,binding signal,PROP1 [12],"6.16 upbm affinity estimate (log intensity, higher = more binding, comparable within an allelic series)"
same,binding signal,PROP1 [13],"5.96 upbm affinity estimate (log intensity, higher = more binding, comparable within an allelic series)"
same,binding signal,PROP1 [14],"5.76 upbm affinity estimate (log intensity, higher = more binding, comparable within an allelic series)"
